Polio RdRp inh: poliovirus RNA polymerase inhibition; P03300; poliovirus polymerase elongation, fluorescence polarization; hits give low values; % elongation, % (compound at 16.7 µg/mL); actives 0.66% (n = 150,000); AID 588519; in the data active = % elongation below about 90%
Mtb MenB inh: blocks the Mycobacterium tuberculosis MenB enzyme. actives 0.43% (n = 100,000). inhibition, % (test concentration not listed). AID 540299. MenB enzyme assay, absorbance read-out. P9WNP5; in the data active = inhibition above about 21%, passing the limit was not always enough
AID504770: E. coli YBA685 growth inhibition, screen for V. cholerae RctB inhibitors; E. coli YBA685 rctB-dependent plasmid, OD600 growth, 3 h; hits give low values; z-score (test concentration not listed); actives 0.27% (n = 130,000); in the data active = z-score below about -2, passing the limit was not always enough
Mtb MbtI inh: inhibitors of Mycobacterium tuberculosis siderophore enzyme MbtI. P9WFX0. purified MbtI enzyme, fluorescence intensity read-out. inhibition, % (no concentration beside the values). actives 0.89% (n = 100,000). AID 493033; in the data active = inhibition mostly above about 56%, no sharp cut-off; inactive = mostly below about 77%
Target sequence (P9WFX0 whole entry, looked up): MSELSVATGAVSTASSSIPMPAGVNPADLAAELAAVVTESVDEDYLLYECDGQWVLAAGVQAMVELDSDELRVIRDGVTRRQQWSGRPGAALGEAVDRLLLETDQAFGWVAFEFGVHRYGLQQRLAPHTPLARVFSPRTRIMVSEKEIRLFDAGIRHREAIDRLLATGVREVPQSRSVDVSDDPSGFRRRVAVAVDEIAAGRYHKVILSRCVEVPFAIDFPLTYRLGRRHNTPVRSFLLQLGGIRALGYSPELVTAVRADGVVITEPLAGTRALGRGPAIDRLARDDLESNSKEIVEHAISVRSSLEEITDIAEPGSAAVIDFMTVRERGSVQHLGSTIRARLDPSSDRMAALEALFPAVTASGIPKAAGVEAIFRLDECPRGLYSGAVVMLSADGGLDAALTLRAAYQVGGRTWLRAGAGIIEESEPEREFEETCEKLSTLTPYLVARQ
Starred values were filed as active, the others as inactive; . = no result given; ! = not confirmed by another sample. Only some compounds are listed: those with a hit (about 1.5% of all), similar ones and a draw of the others.

SMILES	Polio RdRp inh	Mtb MenB inh	AID504770	Mtb MbtI inh
O=c1[nH][nH]c(=S)n1C1Cc2ccccc2C1	100	-1	-0.8	67*
O=C(O)CCCC(=O)Nc1ccc(C(=O)N2CCCCC2)cc1	102	33*	1.6	-2
CCCN(CCC)CCNC(=O)c1cc2c(-c3ccc(Cl)cc3)nn(C)c2s1	96	.	.	.
O=c1[nH]c(CN2CCN(Cc3ccccc3)CC2)nc2ccccc12	104	4	0.4	-4
CCOc1ccc(NC(=O)Cn2c(=O)n(CC(=O)NCCc3ccccc3)c(=O)c3sccc32)cc1	81*	.	.	.
CC(C)CNCC(=O)N(C1CCCCC1)C1CCCCC1	102	-14	1.7	1
CSc1nc2c(=S)[nH]c(=S)[nH]c2s1	82*	-95	-1.1	55*
COc1ccc(-c2nn(C)c3sc(C(=O)NCCN(C)C)cc23)cc1OC	60*	.	.	.
COc1ccccc1-c1[nH]ncc1CNCc1ccccc1C	101	-27	-0.95	-14
Cc1cc(=O)c(C(=O)NCc2ccccc2CN2CCCC2)nn1-c1ccccc1	100	-11	-1.4	4
O=C(Nc1ccc(N2CCOCC2)cc1)C1=NCCN1	63*	-18	-0.55	-7
C=CCn1c(=S)[nH]c2cc(OCC)c(OCC)cc2c1=O	101	-9	-0.25	1
CCOc1ccc(-n2c(SCC(N)=O)nc3ccccc3c2=O)cc1	106	-12	0.3	.
COC(=O)CCC(=O)Nc1sc(C)c(C)c1C(N)=O	.	.	0.2	.
CC(NC(=O)Cn1[nH]c(=O)c2ccccc2c1=O)c1ccc(-n2ccnc2)cc1 (configuration not stated)	97	-9	-0.3	-4
CNC(=O)c1ccccc1S(=O)c1ccccc1 (configuration not stated)	.	.	1.6	.
CC(C)(C)N(N)C(=S)NCc1ccc(F)cc1	86*	-23	-0.85	90*
O=C(c1cnccn1)N(Cc1ccc(Cl)cc1)Cc1cc2cc3c(cc2[nH]c1=O)OCCO3	99	25*	0.4	-4
O=C(NCC1COc2ccccc2O1)c1ccc(S(=O)(=O)N2CCCCC2)cc1 (configuration not stated)	103	-1	0.75	6
COc1cc2c(C(=O)N3CCN(c4ccccc4C)CC3)c(C)oc2cc1Br	103	9	1.4	1
O=C(NC1CCCCC1)O/N=C/c1ccc(F)cc1	103	-7	-0.55	-12
CCOC(=O)c1c(NC(=O)COc2cccc(C(F)(F)F)c2)sc2c1CCCCC2	90*	.	.	.
COc1cccc(/C=N/N2C(=O)CSC2=S)c1O	85*	-37	-0.45	4
CCN(CCO)c1nc(NC2CCCCC2)c2cnn(C)c2n1	105	-19	-2.1*	-22
CCC(=O)Nc1nc2c(s1)CSc1ccccc1-2	100	-11	-0.5	96*
SMILES	Polio RdRp inh	Mtb MenB inh	AID504770	Mtb MbtI inh
O=C1N/C(=N\Nc2ccccc2)S/C1=C\c1ccccc1	108	-36	-0.45	80*
CC(Sc1nc2ccccc2n1CCC#N)C(=O)N1CCCC1 (configuration not stated)	104	6	-0.8	11
N#Cc1cc2c(nc1SCC(=O)O)CCC2	108	6	-2.4*	.
Cc1cccc(NC(=O)CSc2nnc(C)c(=O)[nH]2)c1	109	.	.	.
CCOC(=O)c1ccc(NC(=O)c2cnc3c(-c4ccc(F)cc4)c(C)nn3c2C)cc1	51*	.	.	.
O=c1[nH]c(=S)[nH]nc1-c1ccc(F)c(F)c1	98	-16	-0.75	101*
CCCC1NC(=S)N(c2ccccc2)N1 (configuration not stated)	101	7	0.35	98*
S=c1[nH]c2ccccc2n1C1CCCCC1	100	-14	0.3	98*
CC1Sc2nnc(C(C)(C)C)n2N=C1c1ccc(Cl)cc1 (configuration not stated)	76*	-1	1.4	92
CC(=O)Nc1ccc(SCC(=O)N(C)Cc2ccco2)cc1	105	-32	0.15	-1
COc1ccc2c(c1)CCc1sc(NC(=O)c3cccc(Br)c3)nc1-2	101	.	.	.
CC(C)OCC(O)CN (configuration not stated)	102	32*	1.9	-1
c1ccc(OCCSC2=NCCN2)cc1	101	-37	-1.4	89*
CCOC(=O)c1sc(NC(=O)Cc2n[nH]c(=O)c3ccccc23)cc1C	101	-26	0.25	-6
CCCn1c2c(c(O)c(C(=O)Nc3ccccc3F)c1=O)CCCC2	101	48*	-0.45	-3
Nc1nnc(SCC(O)Cn2c3c(c4ccccc42)CCCC3)s1 (configuration not stated)	103	25*	-0.1	.
O=c1[nH]sc2ccccc12	98	51*	-6.1	105
Cc1nn(-c2ccccc2)c(N2CCCCC2)c1C=C(C#N)C#N	101	-34	-0.9	-1
CC1CCCCN1c1ccc(N)cc1 (configuration not stated)	105	-69	0.95	18
Fc1ccccc1C=Nc1cccc2ccccc12	102	-38	-0.45	112
O=C(CC1OC(=O)c2ccccc21)c1ccccn1 (configuration not stated)	.	.	0.1	.
CCc1ccccc1NC(=O)CN1CCN(Cc2ccccc2C)S1(=O)=O	102	-15	-3.5*	3
O=C(NCc1ccccc1)/C(=C\c1ccccc1)NC(=O)c1ccccc1	104	-13	-0.1	-8
COC(=O)C1C(=O)CC(=O)CC1c1ccco1 (configuration not stated)	100	40*	1.2	1
Cc1ccc(N=C2NN=C(c3ccccc3)C(C(=O)Nc3ccc4c(c3)OCO4)S2)cc1 (configuration not stated)	85*	-7	1.1	39
SMILES	Polio RdRp inh	Mtb MenB inh	AID504770	Mtb MbtI inh
O=C(OCn1nnc2ccccc2c1=O)C1COc2ccccc2O1 (configuration not stated)	100	-22	0.4	58*
Cc1cc(C(C)(C)CC(C)(C)C)ccc1OCCOCC[N+](C)(C)Cc1ccccc1	94*!	0	0.25	-16
Cc1ccc(N(CC(=O)Nc2ccccc2C(=O)NCc2ccco2)S(C)(=O)=O)cc1Cl	21*	-14	1.2	1
CCOC(=O)c1c(N2C(=O)CCC2=O)sc2c1CCCC2	.	.	0.9	.
Cc1cc(F)ccc1NC(=O)CCc1nnc2ccc(N3CCC4(CC3)OCCO4)nn12	101	17	0.45	14
COc1ccc(-c2cc(-c3ccccc3)c(C#N)c(SCC(O)CS(=O)(=O)Cc3ccc(Cl)cc3)n2)cc1 (configuration not stated)	105	.	.	.
CCn1c(CS(=O)(=O)c2cc(C)ccc2C)nc2cc(C(=O)O)ccc21	81*	1	-0.55	-11
Cc1ccc(N(CC(=O)Nc2ccc(C)c(Cl)c2)S(=O)(=O)c2cccs2)cc1	89*	.	.	.
CC1(C)CC(=O)C(C2(O)C(=O)c3ccccc3C2=O)C(=O)C1	.	.	-0.9	-12
NC(=O)c1sc(=S)n(-c2ccccc2)c1N	91	-17	0.15	.
O=C(CCn1[nH]c(=O)ccc1=O)Nc1nc2ccccc2[nH]1	102	-16	-0.4	-4
C/C(=N\NC(=O)C1CCN(S(=O)(=O)c2ccccc2)CC1)c1ccccc1	100	11	-1	1
O=C1c2ccccc2CC1Sc1nnc(-c2ccco2)c(-c2ccco2)n1 (configuration not stated)	99	5	0.9	97*
O=C(c1cc2ccccc2oc1=O)N1CCCC1	98	38	-0.35	25
CCC(C)NS(=O)(=O)c1ccc(-n2cnnn2)cc1 (configuration not stated)	100	26	1.2	6
CC(C)(C)/C(O)=C/c1nc2ccccc2oc1=O	97	64*	-0.5	-2
Cn1[nH]c(CSc2ccccc2)cc1=O	.	.	-1.1	.
